Data as given in the supplement of paper PMC10849652.
The full data set covers some 8,800 targets. This sample favours those with a hit. About 0.5% of all pairs of compound and target were hits.

What was measured:
Assay in all cases: log2 fold change, soluble protein after heating vs DMSO (PISA); higher = thermal stabilisation; K562 lysate, 10 uM; active = over 0.2 and 3.5 SD of the protein, either way, in both replicates (recomputed)
[1] = compound: C1=CC=C(C=C1)[C@H](COC2=CC3=C(C=C2)NC(=O)N3)NC(=O)C4=CC=CN(C4=O)CC5=CC(=C(C=C5)F)F
Outline: (§1)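 K562 pellets were dounce-homogenised in PBS pH 7.4 containing 1 mM MgCl2, and the crude extract, at 1 mg/mL protein, was exposed to 10 μM compound for 30 min. Aliquots were heated for 3 min across 48°C-58°C, pooled, brought to 0.5% NP-40 at 4°C and spun at 21,000xg for 90 min, with the supernatant taken as soluble protein. TMTpro 16plex LC-MS/MS with equalised channel sums quantified that protein. Values are log-two fold changes in thermal stability relative to solvent controls, taken from duplicates.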

[2] = compound: CC1=C(SC2=C1C(=N[C@H](C3=NN=C(N32)C)CC(=O)N)C4=CC=C(C=C4)Cl)C
Outline: as §1

[3] = compound: CC1=C2C(=CC=C1)N=C(N(C2=O)C3=CC=CC=C3C)CN4C=NC5=C(N=CN=C54)N
Outline: as §1

[4] = compound: Cc1sc2c(c1C)C(c1ccc(Cl)cc1)=N[C@@H](CC(=O)OC(C)(C)C)c1nnc(C)n1-2
Outline: as §1

[5] = compound: c1ccc([C@@H]2C[C@H]2NC2CCNCC2)cc1
Outline: as §1

Measured: log2 fold change

ZC2HC1A (UniProt Q96GY0)
Sequence of UniProt Q96GY0 (Q96GY0 whole entry, looked up): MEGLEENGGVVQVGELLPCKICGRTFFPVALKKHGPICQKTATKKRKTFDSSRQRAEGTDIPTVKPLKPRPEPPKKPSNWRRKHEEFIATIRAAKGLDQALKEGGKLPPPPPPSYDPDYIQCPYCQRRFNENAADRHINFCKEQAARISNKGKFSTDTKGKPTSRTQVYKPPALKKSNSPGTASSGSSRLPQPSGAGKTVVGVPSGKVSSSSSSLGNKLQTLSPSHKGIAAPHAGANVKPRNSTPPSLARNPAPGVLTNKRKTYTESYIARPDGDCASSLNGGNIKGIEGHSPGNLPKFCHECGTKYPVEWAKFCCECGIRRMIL
inactive: [1] 0.059 | [2] -0.046 | [3] -0.018 | [4] 0.106 | [5] -0.058

WDR3 (UniProt Q9UNX4)
inactive: [1] 0.039 | [2] -0.026 | [3] 0.006 | [4] -0.014 | [5] 0.056

ZMYM1 (UniProt Q5SVZ6)
Sequence of UniProt Q5SVZ6 (Q5SVZ6 whole entry, looked up): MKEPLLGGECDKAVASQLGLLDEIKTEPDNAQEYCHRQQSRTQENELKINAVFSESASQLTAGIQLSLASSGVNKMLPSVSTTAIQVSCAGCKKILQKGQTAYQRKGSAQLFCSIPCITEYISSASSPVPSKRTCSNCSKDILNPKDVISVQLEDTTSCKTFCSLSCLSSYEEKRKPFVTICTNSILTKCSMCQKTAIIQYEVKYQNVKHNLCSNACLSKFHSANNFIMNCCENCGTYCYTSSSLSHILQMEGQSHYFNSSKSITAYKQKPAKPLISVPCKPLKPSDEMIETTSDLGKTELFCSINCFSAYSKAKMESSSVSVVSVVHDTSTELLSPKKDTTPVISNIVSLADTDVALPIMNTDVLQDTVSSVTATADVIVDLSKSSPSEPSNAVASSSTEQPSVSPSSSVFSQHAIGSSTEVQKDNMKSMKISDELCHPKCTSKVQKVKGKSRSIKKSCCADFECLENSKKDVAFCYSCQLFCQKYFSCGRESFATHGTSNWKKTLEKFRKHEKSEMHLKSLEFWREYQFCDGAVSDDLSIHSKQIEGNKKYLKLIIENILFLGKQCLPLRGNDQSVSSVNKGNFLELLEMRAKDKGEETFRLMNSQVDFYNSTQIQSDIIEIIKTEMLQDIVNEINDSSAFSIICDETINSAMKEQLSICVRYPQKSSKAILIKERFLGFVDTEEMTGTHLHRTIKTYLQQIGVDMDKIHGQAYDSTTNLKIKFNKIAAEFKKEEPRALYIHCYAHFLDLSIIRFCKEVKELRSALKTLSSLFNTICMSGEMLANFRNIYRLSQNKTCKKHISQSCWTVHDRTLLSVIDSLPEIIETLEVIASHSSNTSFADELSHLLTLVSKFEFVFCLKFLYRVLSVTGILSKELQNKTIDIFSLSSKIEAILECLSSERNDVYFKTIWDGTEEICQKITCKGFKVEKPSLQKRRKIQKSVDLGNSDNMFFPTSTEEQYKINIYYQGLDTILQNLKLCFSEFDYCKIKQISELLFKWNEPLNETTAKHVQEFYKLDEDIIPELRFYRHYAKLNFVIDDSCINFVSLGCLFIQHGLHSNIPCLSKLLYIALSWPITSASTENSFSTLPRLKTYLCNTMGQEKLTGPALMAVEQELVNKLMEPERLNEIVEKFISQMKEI
inactive: [1] 0.009 | [2] 0.099 | [3] -0.012 | [4] 0 | [5] -0.2

YTHDC2 (UniProt Q9H6S0)
inactive: [1] 0.004 | [2] -0.018 | [3] -0.078 | [4] -0.002 | [5] 0.058

WDCP (UniProt Q9H6R7)
Sequence of UniProt Q9H6R7 (Q9H6R7 whole entry, looked up): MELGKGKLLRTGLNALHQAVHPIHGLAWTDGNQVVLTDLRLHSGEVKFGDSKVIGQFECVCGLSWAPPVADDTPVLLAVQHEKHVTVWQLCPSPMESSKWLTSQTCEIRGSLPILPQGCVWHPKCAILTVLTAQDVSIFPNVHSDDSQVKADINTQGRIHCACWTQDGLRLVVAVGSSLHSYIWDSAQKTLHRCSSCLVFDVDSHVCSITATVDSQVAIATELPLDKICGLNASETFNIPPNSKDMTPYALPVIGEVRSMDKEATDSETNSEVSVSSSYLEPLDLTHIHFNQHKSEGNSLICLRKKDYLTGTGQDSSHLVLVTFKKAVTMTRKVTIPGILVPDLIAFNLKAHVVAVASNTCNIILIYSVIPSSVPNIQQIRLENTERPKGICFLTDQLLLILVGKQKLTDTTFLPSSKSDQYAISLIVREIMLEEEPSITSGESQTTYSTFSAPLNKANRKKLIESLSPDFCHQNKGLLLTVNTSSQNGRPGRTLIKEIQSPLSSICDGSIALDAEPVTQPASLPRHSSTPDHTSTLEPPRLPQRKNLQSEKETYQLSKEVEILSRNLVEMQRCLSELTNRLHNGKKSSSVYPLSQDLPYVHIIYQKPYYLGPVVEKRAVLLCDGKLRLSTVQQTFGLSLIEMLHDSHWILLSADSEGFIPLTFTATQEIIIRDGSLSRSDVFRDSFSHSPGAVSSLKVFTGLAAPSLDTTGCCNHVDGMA
inactive: [1] 0.023 | [2] 0.068 | [3] -0.04 | [4] 0.049 | [5] 0.025

ZNF644 (UniProt Q9H582)
inactive: [1] 0 | [2] 0.003 | [3] -0.098 | [4] -0.009 | [5] 0.01

WDR45 isoform 2 (UniProt Q9Y484)
inactive: [1] -0.024 | [2] 0.061 | [3] 0.073 | [4] -0.018 | [5] -0.014

WDR24 (UniProt Q96S15)
active: [2] -0.475
inactive: [1] -0.066 | [3] -0.093 | [4] 0.002 | [5] -0.024

UTP3 (UniProt Q9NQZ2)
Sequence of UniProt Q9NQZ2 (Q9NQZ2 whole entry, looked up): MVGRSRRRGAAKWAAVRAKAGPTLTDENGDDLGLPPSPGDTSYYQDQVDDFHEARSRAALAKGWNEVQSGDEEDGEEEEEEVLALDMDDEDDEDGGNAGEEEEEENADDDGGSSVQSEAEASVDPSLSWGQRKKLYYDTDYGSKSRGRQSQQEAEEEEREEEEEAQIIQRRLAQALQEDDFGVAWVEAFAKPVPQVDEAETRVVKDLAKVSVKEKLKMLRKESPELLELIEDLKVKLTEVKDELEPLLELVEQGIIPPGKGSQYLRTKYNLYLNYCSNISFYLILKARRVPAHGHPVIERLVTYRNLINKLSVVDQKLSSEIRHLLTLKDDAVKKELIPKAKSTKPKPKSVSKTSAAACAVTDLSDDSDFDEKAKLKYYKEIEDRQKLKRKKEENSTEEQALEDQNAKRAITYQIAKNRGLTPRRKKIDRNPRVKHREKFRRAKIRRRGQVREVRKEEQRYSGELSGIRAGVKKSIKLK
inactive: [1] -0.009 | [2] -0.035 | [3] 0.076 | [4] -0.158 | [5] 0.018

UQCC2 (UniProt Q9BRT2)
Sequence of UniProt Q9BRT2 (Q9BRT2 whole entry, looked up): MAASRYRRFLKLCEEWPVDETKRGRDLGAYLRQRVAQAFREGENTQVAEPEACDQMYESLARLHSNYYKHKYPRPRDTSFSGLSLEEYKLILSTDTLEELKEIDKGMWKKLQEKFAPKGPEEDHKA
inactive: [1] 0.008 | [2] 0.019 | [3] -0.056 | [4] -0.057 | [5] 0.095

VPS16 (UniProt Q9H269)
inactive: [1] -0.035 | [2] -0.009 | [3] 0.041 | [4] 0.011 | [5] 0.005

USP3 (UniProt Q9Y6I4)
Sequence of UniProt Q9Y6I4 (Q9Y6I4 whole entry, looked up): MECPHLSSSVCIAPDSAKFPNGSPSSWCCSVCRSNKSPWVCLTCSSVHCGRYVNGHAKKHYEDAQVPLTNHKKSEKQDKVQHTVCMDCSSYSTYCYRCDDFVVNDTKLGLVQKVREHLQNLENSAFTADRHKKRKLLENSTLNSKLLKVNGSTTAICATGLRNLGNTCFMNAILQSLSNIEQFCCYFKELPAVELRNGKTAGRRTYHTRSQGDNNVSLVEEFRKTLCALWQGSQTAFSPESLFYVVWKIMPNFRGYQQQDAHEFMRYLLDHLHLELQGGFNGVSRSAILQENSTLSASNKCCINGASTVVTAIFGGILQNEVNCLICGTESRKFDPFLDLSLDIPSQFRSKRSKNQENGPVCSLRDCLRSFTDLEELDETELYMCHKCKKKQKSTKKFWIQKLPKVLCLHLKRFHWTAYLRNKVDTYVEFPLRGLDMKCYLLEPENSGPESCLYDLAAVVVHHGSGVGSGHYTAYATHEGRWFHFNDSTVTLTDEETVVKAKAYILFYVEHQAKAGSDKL
inactive: [1] 0.026 | [2] 0.006 | [3] -0.056 | [4] -0.044 | [5] 0.073

WDR77 (UniProt Q9BQA1)
inactive: [1] 0.02 | [2] 0.012 | [3] 0.012 | [4] 0.006 | [5] 0.006

UNC13D (UniProt Q70J99)
inactive: [1] -0.032 | [2] 0.067 | [3] 0.044 | [4] 0.025 | [5] 0.024

ZFYVE19 (UniProt Q96K21)
inactive: [1] 0.076 | [2] 0.042 | [3] 0.012 | [4] -0.032 | [5] -0.183

VPS11 (UniProt Q9H270)
Sequence of UniProt Q9H270 (Q9H270 whole entry, looked up): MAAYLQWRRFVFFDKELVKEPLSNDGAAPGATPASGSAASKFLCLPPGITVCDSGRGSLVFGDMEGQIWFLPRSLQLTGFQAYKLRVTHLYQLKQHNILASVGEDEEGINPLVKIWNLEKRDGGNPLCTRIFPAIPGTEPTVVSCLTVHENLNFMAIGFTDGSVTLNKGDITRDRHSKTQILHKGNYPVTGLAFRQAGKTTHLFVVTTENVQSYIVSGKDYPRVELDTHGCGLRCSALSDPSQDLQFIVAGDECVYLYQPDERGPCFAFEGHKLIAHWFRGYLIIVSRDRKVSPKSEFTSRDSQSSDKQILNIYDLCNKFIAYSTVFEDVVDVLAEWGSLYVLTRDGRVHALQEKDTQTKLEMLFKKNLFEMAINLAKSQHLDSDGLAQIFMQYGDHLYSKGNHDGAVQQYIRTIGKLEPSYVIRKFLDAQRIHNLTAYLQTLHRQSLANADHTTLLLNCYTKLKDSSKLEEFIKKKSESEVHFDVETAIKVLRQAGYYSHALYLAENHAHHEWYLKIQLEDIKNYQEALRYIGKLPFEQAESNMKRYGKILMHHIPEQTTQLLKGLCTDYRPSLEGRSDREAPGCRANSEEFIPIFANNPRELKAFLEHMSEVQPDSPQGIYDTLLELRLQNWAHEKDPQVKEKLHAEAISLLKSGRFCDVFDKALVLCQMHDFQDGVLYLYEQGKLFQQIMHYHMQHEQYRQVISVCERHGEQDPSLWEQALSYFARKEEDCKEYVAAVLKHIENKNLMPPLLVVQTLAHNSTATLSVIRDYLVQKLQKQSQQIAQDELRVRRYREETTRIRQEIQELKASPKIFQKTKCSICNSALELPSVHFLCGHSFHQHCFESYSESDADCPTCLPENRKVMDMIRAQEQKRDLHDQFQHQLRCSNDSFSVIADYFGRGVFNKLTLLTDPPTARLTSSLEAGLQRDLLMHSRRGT
inactive: [1] -0.018 | [2] -0.001 | [3] 0.044 | [4] 0.048 | [5] 0.029

YEATS4 (UniProt O95619)
Sequence of UniProt O95619 (O95619 whole entry, looked up): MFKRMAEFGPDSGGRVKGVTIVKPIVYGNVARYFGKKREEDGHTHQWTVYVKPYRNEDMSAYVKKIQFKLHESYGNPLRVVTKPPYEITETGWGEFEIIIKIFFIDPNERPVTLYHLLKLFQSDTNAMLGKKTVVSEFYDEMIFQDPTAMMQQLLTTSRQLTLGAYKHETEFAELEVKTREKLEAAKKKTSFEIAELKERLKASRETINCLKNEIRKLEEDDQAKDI
inactive: [1] -0.014 | [2] 0.05 | [3] -0.029 | [4] 0.046 | [5] 0.25

ZDHHC18 (UniProt Q9NUE0)
Sequence of UniProt Q9NUE0 (Q9NUE0 whole entry, looked up): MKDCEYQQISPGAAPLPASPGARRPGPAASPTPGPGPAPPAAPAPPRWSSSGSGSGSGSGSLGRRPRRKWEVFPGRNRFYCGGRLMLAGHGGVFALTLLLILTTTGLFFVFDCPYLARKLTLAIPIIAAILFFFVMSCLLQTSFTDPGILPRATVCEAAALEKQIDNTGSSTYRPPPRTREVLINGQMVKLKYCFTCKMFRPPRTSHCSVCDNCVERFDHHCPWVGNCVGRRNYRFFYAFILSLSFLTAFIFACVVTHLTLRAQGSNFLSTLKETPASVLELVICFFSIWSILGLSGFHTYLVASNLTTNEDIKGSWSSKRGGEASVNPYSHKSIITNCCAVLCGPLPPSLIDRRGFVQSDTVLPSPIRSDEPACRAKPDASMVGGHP
inactive: [1] 0.103 | [2] 0.115 | [3] 0.075 | [4] -0.072 | [5] 0.043

VPS33A (UniProt Q96AX1)
inactive: [1] 0 | [2] 0.017 | [3] 0.014 | [4] -0.013 | [5] -0.01

VPS18 (UniProt Q9P253)
inactive: [1] -0.014 | [2] 0.013 | [3] 0.032 | [4] 0.067 | [5] 0.012
